Experimental data published in PubChem BioAssay.
Activity calls are given as the source filed them.

Tests used:
[1] = system: Plasmodium falciparum Sir2 (PF13_0152, Sir2A); assay: pfSir2 binders on small-molecule microarrays, primary screen, biochemical, small-molecule microarray, 635 nm fluorescence (AID 1098); settings: small-molecule microarray binding, fluorescence 635 nm; higher = more signal;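 note: score merges spot fluorescence intensity with its signal-to-noise ratio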
[2] = small-molecule microarray binders of probe aDKK1, primary screen, biochemical, biotinylated probe, 635/667 nm fluorescence (AID 1099); settings: higher = more signal;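 note: score merges 667nm spot fluorescence with signal to noise across triplicate slides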
[3] = small-molecule microarray binders of probe aCHRDL2, primary screen, biochemical, biotinylated probe, 635/667 nm fluorescence (AID 1100); settings: higher = more signal
[4] = splicing luciferase reporter signal modulators, primary screen, spliceosome inhibition project, cell-based, HEK293, splice +/- reporter (AID 1101); settings: luminescence, 24 h, higher = more signal, called active from +8 up or from −8 down;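 note: HEK293 cells carrying a splicing-competent luciferase reporter gene; test concentration not given here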
[5] = target: Fibroblast growth factor 10 (Homo sapiens) (UniProt O15520); assay: FGF10 binders on small-molecule microarrays, primary screen, biochemical, small-molecule microarray, 635 nm fluorescence (AID 1102); settings: FGF10 binding, fluorescence 635 nm, higher = more signal
Chain of Fibroblast growth factor 10 (Homo sapiens) (O15520 whole entry, looked up): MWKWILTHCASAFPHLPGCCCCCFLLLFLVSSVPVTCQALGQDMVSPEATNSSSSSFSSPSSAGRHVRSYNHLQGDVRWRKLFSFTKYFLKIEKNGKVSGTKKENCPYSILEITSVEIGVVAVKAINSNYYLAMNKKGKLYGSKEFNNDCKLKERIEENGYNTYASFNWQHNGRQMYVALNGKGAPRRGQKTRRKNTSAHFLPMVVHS

[6] = system: glycogen synthase kinase-3 (GSK3A per assay name; protocol says GSK3B); assay: GSK3 binders on small-molecule microarrays, primary screen, biochemical, small-molecule microarray, 635 nm fluorescence, GSK3A (AID 1103); settings: small-molecule microarray binding, fluorescence 635 nm; higher = more signal; note: the record names both GSK3A and GSK3B
[7] = target: Epidermal growth factor receptor (Homo sapiens) (UniProt P00533); assay: EGFR binders on small-molecule microarrays, primary screen, biochemical, small-molecule microarray, 635 nm fluorescence (AID 1104); settings: EGFR binding, higher = more signal;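 note: score merges 667 nm emission intensity with spot signal to noise over triplicate slides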
Chain of Epidermal growth factor receptor (Homo sapiens) (P00533 whole entry, looked up): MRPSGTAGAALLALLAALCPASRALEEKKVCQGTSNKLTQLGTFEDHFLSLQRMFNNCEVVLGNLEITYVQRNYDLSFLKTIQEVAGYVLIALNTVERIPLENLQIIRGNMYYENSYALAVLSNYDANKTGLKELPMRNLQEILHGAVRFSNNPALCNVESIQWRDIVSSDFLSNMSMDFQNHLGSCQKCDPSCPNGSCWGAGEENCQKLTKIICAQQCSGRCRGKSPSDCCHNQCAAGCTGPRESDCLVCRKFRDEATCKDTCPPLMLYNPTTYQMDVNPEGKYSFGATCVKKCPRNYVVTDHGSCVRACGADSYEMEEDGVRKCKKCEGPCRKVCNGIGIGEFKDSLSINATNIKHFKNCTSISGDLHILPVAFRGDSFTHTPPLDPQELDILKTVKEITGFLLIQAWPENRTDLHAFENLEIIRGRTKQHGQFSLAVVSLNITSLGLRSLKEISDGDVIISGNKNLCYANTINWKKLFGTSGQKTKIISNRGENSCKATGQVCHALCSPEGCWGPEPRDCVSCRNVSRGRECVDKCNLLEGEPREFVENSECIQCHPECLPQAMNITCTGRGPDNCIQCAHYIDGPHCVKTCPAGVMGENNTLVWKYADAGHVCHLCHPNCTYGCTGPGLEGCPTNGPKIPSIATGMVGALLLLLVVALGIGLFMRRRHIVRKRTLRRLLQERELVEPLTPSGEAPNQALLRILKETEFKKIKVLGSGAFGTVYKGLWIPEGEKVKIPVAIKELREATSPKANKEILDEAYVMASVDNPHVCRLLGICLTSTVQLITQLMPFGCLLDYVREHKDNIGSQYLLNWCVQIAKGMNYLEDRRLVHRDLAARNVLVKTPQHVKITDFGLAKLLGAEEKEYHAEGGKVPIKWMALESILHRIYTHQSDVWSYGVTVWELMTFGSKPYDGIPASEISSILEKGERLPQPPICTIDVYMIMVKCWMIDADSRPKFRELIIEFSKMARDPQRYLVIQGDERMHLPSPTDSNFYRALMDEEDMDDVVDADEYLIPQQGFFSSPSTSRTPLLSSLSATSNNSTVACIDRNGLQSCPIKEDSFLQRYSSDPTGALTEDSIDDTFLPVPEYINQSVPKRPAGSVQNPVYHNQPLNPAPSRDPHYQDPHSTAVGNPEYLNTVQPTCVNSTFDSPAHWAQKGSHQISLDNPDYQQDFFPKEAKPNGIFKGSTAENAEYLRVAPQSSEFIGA

[8] = target: Follistatin-related protein 3 (Homo sapiens) (UniProt O95633); assay: FSTL3 binders on small-molecule microarrays, primary screen, biochemical, small-molecule microarray, 635 nm fluorescence (AID 1105); settings: FSTL3 binding, higher = more signal;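 note: score merges emission near 667 nm and signal to noise per printed spot across three slides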
Chain of Follistatin-related protein 3 (Homo sapiens) (O95633 whole entry, looked up): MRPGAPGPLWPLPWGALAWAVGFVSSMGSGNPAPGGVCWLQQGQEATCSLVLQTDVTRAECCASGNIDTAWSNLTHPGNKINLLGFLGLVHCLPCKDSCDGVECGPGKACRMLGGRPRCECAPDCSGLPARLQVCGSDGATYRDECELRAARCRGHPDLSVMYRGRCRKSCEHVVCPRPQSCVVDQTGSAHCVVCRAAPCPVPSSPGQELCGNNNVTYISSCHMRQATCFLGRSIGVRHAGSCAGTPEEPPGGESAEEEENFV

[9] = target: Dickkopf-related protein 1 (Homo sapiens) (UniProt O94907); assay: DKK1 binders on small-molecule microarrays, primary screen, biochemical, small-molecule microarray, 635 nm fluorescence scan (AID 1106); settings: DKK1 binding, higher = more signal;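 note: score merges emission near 667 nm with signal to noise over three replicate slides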
Chain of Dickkopf-related protein 1 (Homo sapiens) (O94907 whole entry, looked up): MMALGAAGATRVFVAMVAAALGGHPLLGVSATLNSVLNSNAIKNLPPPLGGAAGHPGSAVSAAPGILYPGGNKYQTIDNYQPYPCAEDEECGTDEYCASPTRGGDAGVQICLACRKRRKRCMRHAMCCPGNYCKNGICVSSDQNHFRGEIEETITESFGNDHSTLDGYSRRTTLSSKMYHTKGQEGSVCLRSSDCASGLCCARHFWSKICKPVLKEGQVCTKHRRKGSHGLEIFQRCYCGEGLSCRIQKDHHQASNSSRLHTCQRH

[10] = system: Inhibin beta A chain (activin A); assay: INHBA (activin A) binders on microarrays, primary screen, biochemical, small-molecule microarray, 635 nm fluorescence scan (AID 1107); settings: small-molecule microarray binding, higher = more signal;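 note: mouse activin A protein probed at 4.33 µg/mL on printed slides; score merges bound-protein fluorescence near 667 nm with spot signal-to-noise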
[11] = system: Human papillomavirus type 1a protein E7 (residues 44-93); assay: HPV1a E7 fragment binders on microarrays, primary screen, biochemical, small-molecule microarray, residues 44-93, 635 nm fluorescence (AID 1108); settings: small-molecule microarray binding, fluorescence 635 nm; higher = more signal;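 note: E7 fragment applied at 1 µg/mL in TBST for 1 h at 4 C; score combines spot fluorescence with its signal to noise ratio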
[12] = modulators of HCV replicon luciferase signal, primary screen, HCV replication inhibitor project, Huh7 cells, luciferase reporter (AID 1109); settings: 48 h, higher = more signal;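 note: huh7 hepatoma cells harbouring a luciferase neomycin HCV replicon reporter; luciferase luminescence as measure of HCV replicon replication; test concentration not given here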
[13] = target: Left-right determination factor 2 (Homo sapiens) (UniProt O00292); assay: LEFTY2 binders on small-molecule microarrays, primary screen, biochemical, small-molecule microarray, 635 nm fluorescence scan (AID 1110); settings: LEFTY2 binding, higher = more signal
Chain of Left-right determination factor 2 (Homo sapiens) (O00292 whole entry, looked up): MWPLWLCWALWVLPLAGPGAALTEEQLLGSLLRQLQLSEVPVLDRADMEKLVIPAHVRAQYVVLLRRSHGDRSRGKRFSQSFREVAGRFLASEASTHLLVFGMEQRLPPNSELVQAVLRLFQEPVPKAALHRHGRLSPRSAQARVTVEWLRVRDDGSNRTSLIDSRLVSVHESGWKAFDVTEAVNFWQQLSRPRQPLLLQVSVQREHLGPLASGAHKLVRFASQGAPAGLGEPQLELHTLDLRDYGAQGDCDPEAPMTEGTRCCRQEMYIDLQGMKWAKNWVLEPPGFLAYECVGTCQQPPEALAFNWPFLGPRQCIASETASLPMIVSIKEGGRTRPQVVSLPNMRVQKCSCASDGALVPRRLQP

[14] = target: Calmodulin-1 (Homo sapiens) (UniProt P0DP23); assay: CALM1 binders on microarrays, EGTA buffer, profiling panel, biochemical, small-molecule microarray, Cy5-labelled CALM1 (AID 1111); settings: Cy5-CALM1 binding fluorescence, higher = more signal;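 note: labelled calmodulin applied in Tris saline Tween buffer holding calcium plus EGTA and DTT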
[15] = target: Calmodulin-1 (Homo sapiens) (UniProt P0DP23); assay: calcium-bound CALM1 binders on microarrays, profiling panel, artefact control for SMM control-protein annotation, biochemical, small-molecule microarray, Cy5-labelled CALM1, plus calcium (AID 1112); settings: Cy5-CALM1 binding fluorescence, higher = more signal;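 note: score merges spot fluorescence with signal to noise from triplicate slides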
[16] = small-molecule microarray binders of probe aWnt5a, primary screen, biochemical, biotinylated probe, 635/667 nm fluorescence (AID 1113); settings: higher = more signal;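 note: score merges 667 nm fluorescence intensity with signal-to-noise per printed feature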
[17] = small-molecule microarray binders of probe aShh, primary screen, biochemical, biotinylated probe, 635/667 nm fluorescence (AID 1114); settings: higher = more signal;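 note: probe is biotin-labelled aShh protein from a stem cell growth factor screen; measures binding of labelled protein to compounds printed on the slide; score merges feature fluorescence at 667 nm with signal-to-noise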
[18] = small-molecule microarray binders of probe aNog, primary screen, biochemical, biotinylated probe, 635/667 nm fluorescence (AID 1115); settings: higher = more signal;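 note: probe is biotinylated aNog protein used at 0.15 µg/mL for 1 h at 4 C; z-score combines 667 nm fluorescence of each spot with its signal to noise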
[19] = target: Torsin-1A-interacting protein 1 (Homo sapiens) (UniProt Q5JTV8); assay: LAP1 binders from COS7 cell lysate, primary screen, small-molecule microarray, 635/667 nm fluorescence (AID 1116); settings: COS7-hLAP1 lysate binding, 635 nm fluorescence, higher = more signal
Chain of Torsin-1A-interacting protein 1 (Homo sapiens) (Q5JTV8 whole entry, looked up): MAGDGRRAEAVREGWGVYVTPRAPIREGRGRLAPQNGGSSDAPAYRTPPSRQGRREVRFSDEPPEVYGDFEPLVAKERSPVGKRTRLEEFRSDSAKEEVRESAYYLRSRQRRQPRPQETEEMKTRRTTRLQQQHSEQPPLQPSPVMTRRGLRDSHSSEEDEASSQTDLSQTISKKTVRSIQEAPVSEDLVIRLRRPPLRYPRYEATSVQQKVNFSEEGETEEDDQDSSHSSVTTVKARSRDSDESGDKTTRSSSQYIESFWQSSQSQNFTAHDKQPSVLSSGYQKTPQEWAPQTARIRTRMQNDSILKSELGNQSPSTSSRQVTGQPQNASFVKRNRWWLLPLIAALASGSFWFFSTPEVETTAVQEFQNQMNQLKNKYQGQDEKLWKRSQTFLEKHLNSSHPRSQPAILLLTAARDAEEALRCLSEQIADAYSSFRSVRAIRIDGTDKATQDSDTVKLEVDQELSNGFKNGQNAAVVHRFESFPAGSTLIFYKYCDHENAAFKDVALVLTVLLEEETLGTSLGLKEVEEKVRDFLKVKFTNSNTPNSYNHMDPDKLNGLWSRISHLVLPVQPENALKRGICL

[20] = target: Alpha-bungarotoxin (Bungarus multicinctus) (UniProt P60615); assay: alpha-bungarotoxin binders on microarray, profiling panel, artefact control for SMM control protein annotation, biochemical, small-molecule microarray, Alexa647 label, 635/667 nm fluorescence (AID 1117); settings: alpha-BTX-A647 binding fluorescence, higher = more signal
Chain of Alpha-bungarotoxin (Bungarus multicinctus) (P60615 whole entry, looked up): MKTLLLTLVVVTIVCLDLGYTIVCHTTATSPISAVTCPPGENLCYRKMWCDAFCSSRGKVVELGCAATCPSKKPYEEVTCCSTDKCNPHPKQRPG

SMILES | composite z-score [1] | composite z-score [2] | composite z-score [3] | z-score [4] | composite z-score [5] | composite z-score [6] | composite z-score [7] | composite z-score [8] | composite z-score [9] | composite z-score [10] | composite z-score [11] | z-score [12] | composite z-score [13] | composite z-score [14] | composite z-score [15] | composite z-score [16] | composite z-score [17] | composite z-score [18] | composite z-score [19] | composite z-score [20]
Cc1ccc(S[C@]2(C(=O)NC(C)C)CC(=O)N(Cc3ccccc3)[C@@H]2c2ccc(CO)cc2I)cc1 | 0.984 | 0.498 | 1.27 | -0.328 (inactive) | -0.284 | -0.683 | -1.27 | -0.911 | -2.57 | 1.01 | -0.0832 | -1.78 | -1.13 | 0.129 | 0.454 | -0.172 | 0.0711 | 0.813 | -0.426 | -0.684
[N-]=[N+]=NCc1ccccc1[C@H]1OC(c2ccc(OCCCO)cc2)=N[C@@]1(CCS(=O)(=O)c1ccccc1)C(=O)NCCN1CCOCC1 | 1.51 | 0.667 | 1.12 | -0.757 (inactive) | 1.38 | 0.844 | 0.135 | 0.698 | 0.0689 | 0.914 | 1.49 | -0.233 | 0.0744 | 1.39 | 0.593 | 0.143 | -0.107 | -0.612 | 1.06 | 1.3
C=CCNC(=O)[C@H]1[C@@H]2C(=O)O[C@@H](c3ccccc3)[C@@H](c3ccccc3)N2[C@@H](c2ccc(O)cc2)[C@]12C(=O)Nc1ccc(C#CCC(C(=O)OC)C(=O)OC)cc12 | -0.147 | 0.199 | 0.599 | -0.0204 (inactive) | 0.727 | 1.04 | -0.195 | 0.339 | 0.415 | 1.08 | -0.952 | -0.174 | -0.243 | -0.416 | -0.401 | -0.0495 | 0.171 | -0.302 | 0.49 | 0.0559
[N-]=[N+]=NCc1ccccc1C[C@]1(C(=O)N2CCCCC2)COC(c2ccc(OCCCO)cc2)=N1 | 0.314 | 0.0279 | 0.552 | 0.0234 (inactive) | 0.786 | 1.02 | 1.1 | 0.636 | 0.221 | -0.297 | 0.288 | -2.57 | 0.227 | 0.103 | -0.171 | -0.255 | 0.262 | -0.694 | 2.29 | 0.49
COc1ccc([Si](C)(C)[C@@H]2[C@@H](CC(=O)N(CCO)Cc3ccccc3)O[C@]3(C(=O)N(Cc4cccc(I)c4)c4ccccc43)[C@H]2C)cc1 | 0.824 | -0.0248 | 0.337 | -0.847 (inactive) | 1.45 | 0.766 | 0.661 | 1.42 | 1.34 | 0.963 | 1.28 | -3.82 | 0.741 | 2.83 | 1.21 | -0.0425 | 0.564 | 0.0051 | 0.319 | 0.855
Cc1ccc(N2C(=O)c3ccccc3[C@@H](C(=O)NCCN3CCOCC3)[C@@H]2c2ccc(CO)cc2)nc1 | 1.25 | 0.0086 | 0.685 | 0.17 (inactive) | -0.329 | -1.09 | -0.914 | -0.799 | -0.459 | -0.382 | 0.113 | 0.193 | -1.29 | -0.287 | 0.609 | -0.1 | -0.214 | -0.434 | -1.3 | -0.843
C[N+](C)(C)CCCC[C@@H]1NC(=O)[C@H]2C[C@@H](C(=O)NCCCCCN)[C@@H](c3ccc(O)cc3)N2C1=O | 0.977 | 0.876 | 0.863 | 0.127 (inactive) | 1.53 | 1.34 | 0.243 | 0.58 | 0.89 | 0.617 | -0.0195 | 0.493 | 1.34 | 1.67 | 0.631 | -0.0403 | -0.0886 | 0.177 | 1.52 | 2.54
C=CCC(OC(C)=O)[C@@H]1[C@@H](N(Cc2cccc3ccccc23)C(=O)c2ccc(C)cc2)c2cc(OCCCO)ccc2N1C(=O)Cc1ccc2ccccc2c1 (stereo not given in full) | -0.542 | 0.0891 | 0.135 | -1.86 (inactive) | -0.123 | -0.0662 | 0.13 | -0.345 | 0.248 | 1.34 | -0.857 | 0.198 | -0.163 | 1.1 | 0.709 | -0.0718 | -0.0553 | 0.0588 | 0.54 | 0.273
OCCCc1cc[n+](Cc2cc3c(cc2Br)OCO3)cc1 | -0.837 | -0.0013 | 0.706 | 0.341 (inactive) | -0.741 | -1.84 | -1.15 | -0.725 | -0.625 | 0.783 | -0.945 | 1.05 | -1.12 | -1.81 | 0.172 | -0.147 | -0.207 | -0.172 | -0.81 | -2.04
CCCCC=C[C@@H](NC(=O)C(C)(C)C)c1ccccc1 | 0.641 | 0.715 | 0.609 | 0.41 (inactive) | 0.548 | 1.25 | 0.357 | 0.508 | 0.15 | 0.173 | 1.28 | -3.07 | 0.466 | 0.815 | 0.113 | 0.0357 | 0.54 | 0.863 | -0.334 | 0.82
COc1ccc(CCNC(=O)[C@@]2(C)c3ccccc3C(=O)N(Cc3ccc(OC(F)(F)F)cc3)[C@H]2c2ccc(CO)cc2)cc1 | 0.738 | 0.781 | -0.325 | -0.383 (inactive) | 1.19 | 1.3 | 0.743 | 0.286 | 1 | -0.307 | 1.06 | -1.84 | 0.243 | -0.717 | -0.944 | 0.0148 | 0.0181 | -0.737 | 0.986 | 1.04
